Results taken from PubChem BioAssay.
Results filed as inconclusive are left out. Activity calls are given as the source filed them.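 Rule for the calls, unless noted: active = normalized viability below 100% at a tested concentration; inactive = the rest.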

Assays:
[1] = ovarian cancer cell viability with rucaparib, profiling panel, oncology-focused library, rucaparib conditional (AID 1508598); details: patient-derived ovarian cancer cells, CellTiter-Glo viability, 144 h, stronger effect = lower value
[2] = growth inhibition of DIPG glioma cells, dose response, cell-based, SU-DIPG-XVII, MIPE5.0, CellTiter-Glo, qHTS (AID 1347060; cut-off not given, nearly all actives have AC50 up to about 26 µM;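 for AC50: cells exposed to compound for 48 hours before viability readout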); details: SU-DIPG-XVII viability, CellTiter-Glo ATP luminescence
[3] = growth inhibition of DIPG glioma cells, dose response, cell-based, JHH-DIPG-1, MIPE4.0, CellTiter-Glo, qHTS (AID 1347062; cut-off not given, nearly all actives have AC50 up to about 27 µM;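 for AC50: cells exposed to compound for two days before readout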); details: JHH-DIPG-1 viability, CellTiter-Glo ATP luminescence
[4] = growth inhibition of DIPG glioma cells, dose response, cell-based, SU-DIPG-IV, MIPE4.0, CellTiter-Glo, qHTS (AID 1347063; cut-off not given, nearly all actives have AC50 up to about 30 µM;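 note: compound exposure lasted 48 hours before the viability readout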); details: SU-DIPG-IV viability, CellTiter-Glo ATP luminescence
[5] = growth inhibition of DIPG glioma cells, dose response, cell-based, SU-DIPG-XIII, MIPE5.0, CellTiter-Glo, qHTS (AID 1347064; cut-off not given, nearly all actives have AC50 up to about 23 µM;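 for AC50: cells exposed to compound for 48 hours before the viability read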); details: SU-DIPG-XIII viability, CellTiter-Glo ATP luminescence
[6] = viability loss in pontine glioma line – cell-based, SU-DIPG-XXV, MIPE5.0, CellTiter-Glo, qHTS, dose response (AID 1347065; cut-off not given, nearly all actives have AC50 up to about 26 µM;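 note: cells exposed to compound for 48 hours before ATP readout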); details: CellTiter-Glo ATP luminescence
[7] = SU-DIPG-VI glioma cell viability, MIPE4.0 library, CellTiter-Glo luminescence, qHTS (AID 1347066; cut-off not given, nearly all actives have AC50 up to about 30 µM;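 note: cells exposed to compound for 48 hours before readout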); details: CellTiter-Glo ATP luminescence
[8] = JHH-DIPG-1 glioma cell viability, MIPE5.0 library, CellTiter-Glo luminescence, qHTS (AID 1347067; cut-off not given, nearly all actives have AC50 up to about 26 µM;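 note: cells exposed to compound for 48 hours before readout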); details: JHH-DIPG-1 glioma viability, CellTiter-Glo ATP luminescence
[9] = SU-DIPG-XXV glioma cell viability, MIPE5.0 library, qHTS (AID 1347068; cut-off not given, nearly all actives have IC50 up to about 30 µM;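 for IC50: cells exposed to compound for 48 hours before viability readout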)
[10] = sensitizers of A549 cells to miR-34 induction, primary screen, imaging, A549 dox-inducible miR-34, nuclei and caspase counts (AID 1347080;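 active = compounds whose cell count with miR-34 switched on is under 0.7 times the count with it off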); details: A549 miR-34 inducible, Hoechst nuclei count, 48 h
[11] = survival rescue of mitochondrial mutant cells in low glucose, primary screen, MELAS cybrids, Rieske KO mouse fibroblasts, CellTiter-Glo (AID 1508586;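 active = mean z-score across replicates of 1.96 or higher in either the MELAS or the Rieske mutant cell line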;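 note: z relative to plate mean and SD of compound and empty wells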)
[12] = modifiers of HSF1 nuclear foci, imaging, Selleck Cancer Library (AID 1347162; in the data active = plate-normalised HSF1 focus index below about 0.46); details: human cells, at 10 µM; SSMD: measured here: HSF1 foci SSMD mean; cell count: measured here: cell number; plate-normalised HSF1 focus index: stronger effect = lower value
[13] = growth inhibition of DIPG glioma cells, dose response, cell-based, SU-DIPG-XIII, MIPE4.0, CellTiter-Glo, qHTS (AID 1347061; cut-off not given, nearly all actives have AC50 up to about 37 µM;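 note: cells exposed to compound for 48 hours before readout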); details: SU-DIPG-XIII viability, CellTiter-Glo ATP luminescence
[14] = at 0.0195 µM, OCI-C5x cells, without rucaparib
[15] = at 0.0195 µM, OCI-P5x cells, with rucaparib 20 µM, 100% = cells with rucaparib alone
[16] = at 0.0195 µM, OCI-P5x cells, without rucaparib
[17] = at 0.0781 µM, OCI-C5x cells, with rucaparib 10 µM, 100% = cells with rucaparib alone
[18] = at 0.0781 µM, OCI-C5x cells, without rucaparib
[19] = at 0.0781 µM, OCI-P5x cells, with rucaparib 20 µM, 100% = cells with rucaparib alone
[20] = at 0.0781 µM, OCI-P5x cells, without rucaparib
[21] = at 0.313 µM, OCI-C5x cells, with rucaparib 10 µM, 100% = cells with rucaparib alone
[22] = at 0.313 µM, OCI-C5x cells, without rucaparib
[23] = at 0.313 µM, OCI-P5x cells, with rucaparib 20 µM, 100% = cells with rucaparib alone
[24] = at 0.313 µM, OCI-P5x cells, without rucaparib
[25] = at 1.25 µM, OCI-C5x cells, with rucaparib 10 µM, 100% = cells with rucaparib alone
[26] = at 1.25 µM, OCI-C5x cells, without rucaparib
[27] = at 1.25 µM, OCI-P5x cells, with rucaparib 20 µM, 100% = cells with rucaparib alone
[28] = at 1.25 µM, OCI-P5x cells, without rucaparib
[29] = at 5 µM, OCI-C5x cells, with rucaparib 10 µM, 100% = cells with rucaparib alone
[30] = at 5 µM, OCI-C5x cells, without rucaparib
[31] = at 5 µM, OCI-P5x cells, with rucaparib 20 µM, 100% = cells with rucaparib alone
[32] = at 5 µM, OCI-P5x cells, without rucaparib
[33] = stronger effect = lower value, cell number ratio, induced over uninduced
[34] = measured here: relative caspase fold change +Dox/-Dox
[35] = measured here: total cells with miR-34 induction, stronger effect = lower value
[36] = measured here: total cells without miR-34 induction
[37] = MELAS cybrid survival, CellTiter-Glo 48 h, stronger effect = higher value
[38] = Rieske KO mouse fibroblast survival, CellTiter-Glo 72 h
[39] = at 0.000305 µM, OCI-C5x cells, with rucaparib 10 µM, 100% = cells with rucaparib alone
[40] = at 0.000305 µM, OCI-C5x cells, without rucaparib
[41] = at 0.000305 µM, OCI-P5x cells, with rucaparib 20 µM, 100% = cells with rucaparib alone
[42] = at 0.000305 µM, OCI-P5x cells, without rucaparib
[43] = at 0.00122 µM, OCI-C5x cells, with rucaparib 10 µM, 100% = cells with rucaparib alone
[44] = at 0.00122 µM, OCI-C5x cells, without rucaparib
[45] = at 0.00122 µM, OCI-P5x cells, with rucaparib 20 µM, 100% = cells with rucaparib alone
[46] = at 0.00122 µM, OCI-P5x cells, without rucaparib
[47] = at 0.00488 µM, OCI-C5x cells, with rucaparib 10 µM, 100% = cells with rucaparib alone
[48] = at 0.00488 µM, OCI-C5x cells, without rucaparib
[49] = at 0.00488 µM, OCI-P5x cells, with rucaparib 20 µM, 100% = cells with rucaparib alone
[50] = at 0.00488 µM, OCI-P5x cells, without rucaparib
[51] = at 0.0195 µM, OCI-C5x cells, with rucaparib 10 µM, 100% = cells with rucaparib alone

CC1(COc2ccc3c(c2)ncn3-c2ccc3cccc(N4CCC(N)CC4)c3n2)COC1
active: viability [1, 29] 77.3% | viability [1, 30] 77.6% | viability [1, 31] 4.5% | viability [1, 32] 81.8%
inactive: viability [1, 14] 127% | viability [1, 15] 119% | viability [1, 16] 127% | viability [1, 17] 119% | viability [1, 18] 130% | viability [1, 19] 131% | viability [1, 20] 120% | viability [1, 21] 116% | viability [1, 22] 137% | viability [1, 23] 129% | viability [1, 24] 123% | viability [1, 25] 102% | viability [1, 26] 131% | viability [1, 27] 142% | viability [1, 28] 119%

CCN(CC)CCNC(=O)c1ccc2nc(-c3ccccc3)c(-c3ccc(CN4CCC(n5c(=O)[nH]c6ccccc65)CC4)cc3)nc2c1
active: AC50 [2] 11.8 µM | AC50 [3] 8.33 µM | AC50 [4] 4.69 µM | AC50 [5] 14.8 µM | AC50 [6] 10.5 µM | AC50 [7] 3.32 µM | AC50 [8] 10.5 µM | IC50 [9] 7.42 µM

CNC(=O)c1ccc(N2C(=S)N(c3cnc(C#N)c(C(F)(F)F)c3)C(=O)C23CCC3)cc1F
9240: cell count [10, 35]
active: AC50 [3] 0.935 µM | AC50 [4] 1.32 µM | AC50 [7] 18.7 µM
10200: cell count [10, 36]
inactive: outcome [2] | outcome [5] | outcome [6] | outcome [8] | outcome [9] | fold change [10, 33] 0.909 | z-score [11, 37] -0.228
0.701: fold change [10, 34]
0.855: z-score [11, 38]

Cc1ccc(Nc2cc(-c3cccc(N4C(=O)c5ccccc5C4=O)c3)ncn2)cc1NS(C)(=O)=O
inactive: outcome [3]
active: AC50 [2] 20.9 µM | AC50 [4] 18.7 µM

O=C(c1ccc(F)cc1)N1CCC[C@H](c2nc(-c3ccc(F)cc3)no2)C1
inactive: outcome [2] | outcome [3] | outcome [4] | outcome [5] | outcome [6] | outcome [7] | outcome [8] | outcome [9]

O=C(O)CCCCCC(=O)NN=C1CCCC1
inactive: outcome [2] | outcome [3] | outcome [4] | outcome [5] | outcome [6] | outcome [7] | outcome [8] | outcome [9]

Cn1cnc(=N)c2[nH]cnc21
-0.808: z-score [11, 38]
active: AC50 [3] 4.69 µM | AC50 [4] 4.69 µM | AC50 [7] 0.235 µM | viability [1, 41] 99% | viability [1, 42] 94.2% | viability [1, 46] 97.1% | viability [1, 50] 99.6%
inactive: outcome [2] | outcome [5] | outcome [6] | outcome [8] | outcome [9] | fold change [10, 33] 0.904 | plate-normalised HSF1 focus index [12] 1.08 | z-score [11, 37] -0.304 | viability [1, 39] 112% | viability [1, 40] 111% | viability [1, 43] 111% | viability [1, 44] 114% | viability [1, 45] 100% | viability [1, 47] 107% | viability [1, 48] 119% | viability [1, 49] 108% | viability [1, 51] 114% | viability [1, 14] 112% | viability [1, 15] 113% | viability [1, 16] 102% | viability [1, 17] 107% | viability [1, 18] 111% | viability [1, 19] 116% | viability [1, 20] 107% | viability [1, 21] 112% | viability [1, 22] 116% | viability [1, 23] 107% | viability [1, 24] 109% | viability [1, 25] 110% | viability [1, 26] 115% | viability [1, 27] 109% | viability [1, 28] 109% | viability [1, 29] 100% | viability [1, 30] 125% | viability [1, 31] 116% | viability [1, 32] 110%
10400: cell count [10, 36]
0.712: fold change [10, 34]
7250: cell count [12]
9400: cell count [10, 35]
2.26: SSMD [12]

Clc1ccc(COC(Cn2ccnc2)c2ccc(Cl)cc2Cl)cc1 (configuration not stated)
inactive: outcome [13]
active: AC50 [2] 18.6 µM | AC50 [6] 16.6 µM | AC50 [8] 13.2 µM

CNC(=O)c1cc(Oc2ccc(NC(=O)Nc3cc(C(C)(C)C)nn3-c3ccc4ncccc4c3)c(F)c2)ccn1
0.0864: SSMD [12]
608: cell count [10, 35]
inactive: outcome [7] | fold change [10, 33] 0.963 | plate-normalised HSF1 focus index [12] 1.01 | viability [1, 39] 112% | viability [1, 40] 112% | viability [1, 41] 103% | viability [1, 42] 108% | viability [1, 43] 102% | viability [1, 44] 117% | viability [1, 45] 110% | viability [1, 46] 103% | viability [1, 47] 108% | viability [1, 48] 116% | viability [1, 49] 116% | viability [1, 50] 102% | viability [1, 51] 107% | viability [1, 14] 118% | viability [1, 15] 110% | viability [1, 17] 115% | viability [1, 18] 113% | viability [1, 19] 114% | viability [1, 22] 105% | viability [1, 23] 120%
active: AC50 [2] 5.9 µM | AC50 [3] 7.43 µM | AC50 [4] 8.33 µM | AC50 [5] 0.0661 µM | AC50 [6] 9.34 µM | AC50 [8] 5.9 µM | IC50 [9] 20.9 µM | z-score [11, 37] 3.18 | viability [1, 16] 97.7% | viability [1, 20] 97.7% | viability [1, 21] 96.9% | viability [1, 24] 96.4% | viability [1, 25] 77.5% | viability [1, 26] 96.1% | viability [1, 27] 29.9% | viability [1, 28] 97.7% | viability [1, 29] 9.96% | viability [1, 30] 8.93% | viability [1, 31] 17.1% | viability [1, 32] 4.51%
6970: cell count [12]
632: cell count [10, 36]
0.469: fold change [10, 34]
0.93: z-score [11, 38]
